13 molecules from PubChem BioAssay (NCI) can be followed below.

This is part of a sample that, as a whole, favours compounds with a hit. Of some 83,000 tested, about 20% had one in any assay.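 Treatment: one concentration, 48 hours, 96-well format. Scoring: percent growth, with anything below 10 considered active.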 Unmarked numbers belong to inactive results. Activity calls are given as the source filed them.

Some test systems named below: NCI-H23 lung; NCI-H226 lung; NCI-H322M lung; HOP-62 NSCLC; NCI-H460 lung; HOP-92 NSCLC; NCI-H522 lung; A549/ATCC NSCLC; 786-0 renal; COLO 205 colon.
What all share (test): NCI-60 one-dose screen, 48 h (100 = growth as untreated, 0 = no growth, -100 = all killed)
Holding throughout (conditions): 10 µM unless noted

On to `COc1ccc(C(=O)c2nccc3cc(OC)c(OC)cc23)cc1OC`, for which the growth in the assay with NCI-H23 lung is 51.9%; with NCI-H226 lung it was 97%; in the assay with NCI-H322M lung, 120%; in the assay on HOP-62 NSCLC, 95.3%; in the assay on NCI-H460 lung it was 103%; with HOP-92 NSCLC, 78.5%. Also, the growth in the assay on NCI-H522 lung is 33.4%; in the assay with A549/ATCC NSCLC, 98.3%; in the assay on 786-0 renal, 109%; in the assay on COLO 205 colon it was 126%.

In the case of `C[C@H]1[C@H](C)CC[C@]2(C(=O)O)CC[C@]3(C)C(=CC[C@@H]4[C@@]5(C)C/C(=C/c6cccnc6)[C@H](O)C(C)(C)[C@@H]5CC[C@]43C)[C@H]12`, the growth with NCI-H23 lung is 14.3% [100 µM]; in the assay with NCI-H226 lung, -24.2% [100 µM] (active); in the assay with NCI-H322M lung, -16.4% [100 µM] (active); in the assay on HOP-62 NSCLC, -29.1% [100 µM] (active); with NCI-H460 lung, -31.1% [100 µM] (active); in the assay on HOP-92 NSCLC, -3.06% [100 µM] (active). The growth in the assay with NCI-H522 lung was -4.55% [100 µM] (active); in the assay on A549/ATCC NSCLC, 8.85% [100 µM] (active); in the assay on 786-0 renal it was 1.92% [100 µM] (active); with COLO 205 colon, -80.4% [100 µM] (active).

As to `CCOC(=O)CC(c1ccccc1)C(C#N)c1ccccc1` (stereo not given), the growth is 102% with NCI-H23 lung; 95.4% in the assay on NCI-H226 lung; 108% in the assay with NCI-H322M lung; 96.2% in the assay on HOP-62 NSCLC; 105% with NCI-H460 lung; 90.9% in the assay with HOP-92 NSCLC. The growth is 95.9% in the assay on NCI-H522 lung, 99.3% with A549/ATCC NSCLC, 98.7% in the assay on 786-0 renal and 100% in the assay with COLO 205 colon.

`O=C(O)CC1CCCCC1c1ccccc1` (stereo not given): the growth in the assay with NCI-H23 lung is 111%; in the assay on NCI-H226 lung, 98.7%; in the assay with NCI-H322M lung, 103%; with HOP-62 NSCLC it was 112%; in the assay with NCI-H460 lung it was 119%; in the assay on HOP-92 NSCLC it was 99.8%. In addition, the growth is 90.1% in the assay on NCI-H522 lung, 106% in the assay on A549/ATCC NSCLC, 103% with 786-0 renal and 113% in the assay on COLO 205 colon.

With `CC1(C)NCCC[C@]2(C)[C@H]3C=CC4=C5C[C@](C)(CO)CC[C@]5(C)CC[C@@]4(C)[C@]3(C)CC[C@@H]12`, the growth with NCI-H23 lung is -84.9% [100 µM] (active); in the assay on NCI-H226 lung, -59.1% [100 µM] (active); with NCI-H322M lung, -99.7% [100 µM] (active); in the assay on HOP-62 NSCLC, -74.5% [100 µM] (active); in the assay with NCI-H460 lung, -81.6% [100 µM] (active); in the assay on HOP-92 NSCLC, -76.4% [100 µM] (active). Also, the growth in the assay with NCI-H522 lung was -75.6% [100 µM] (active); in the assay on A549/ATCC NSCLC, -66.5% [100 µM] (active); with 786-0 renal it was -72% [100 µM] (active); in the assay with COLO 205 colon, -55.9% [100 µM] (active).

`CCN(CC)CCCCCCNc1cccc2cc(Br)cnc12`: the growth is 85.7% with NCI-H23 lung; 108% with NCI-H226 lung; 94.3% in the assay on NCI-H322M lung; 118% with HOP-62 NSCLC; 87.3% with NCI-H460 lung; 71.6% with HOP-92 NSCLC. In addition, the growth with NCI-H522 lung is 26.7%; in the assay on A549/ATCC NSCLC, 97.8%; with 786-0 renal, 92.8%; with COLO 205 colon, 89.9%.

Consider `N#CCCc1c[nH]c2ccccc12`, for which the growth was 105% with NCI-H23 lung; 90.3% with NCI-H226 lung; 94.1% in the assay with NCI-H322M lung; 82% with HOP-62 NSCLC; 97.7% in the assay with NCI-H460 lung; 75.5% in the assay with HOP-92 NSCLC. Further, the growth with NCI-H522 lung is 94.6%; in the assay with A549/ATCC NSCLC, 89%; in the assay on 786-0 renal, 104%; in the assay with COLO 205 colon, 99.5%.

For `COc1ccc2c(c1)c(-c1noc(-c3cn(C)c4ncc(F)cc34)n1)cn2C`, the growth was 75.4% in the assay on NCI-H23 lung; 108% in the assay with NCI-H226 lung; 57% in the assay on NCI-H322M lung; 55.7% in the assay on HOP-62 NSCLC; 18.5% in the assay with NCI-H460 lung; 69.9% in the assay with HOP-92 NSCLC. Also, the growth was 79% in the assay on NCI-H522 lung, 21.5% with A549/ATCC NSCLC, 50.8% in the assay with 786-0 renal and 88.3% in the assay on COLO 205 colon.

Consider `CC(C)=CC/C=C(/C)[C@H]1CC[C@]2(C)[C@@H]1CC[C@@H]1[C@@]3(C)CCCNC(C)(C)[C@@H]3CC[C@]12C`, for which the growth with NCI-H23 lung is -61.7% [100 µM] (active); with NCI-H226 lung it was -49.5% [100 µM] (active); in the assay with NCI-H322M lung it was -99.4% [100 µM] (active); in the assay on HOP-62 NSCLC it was -48.3% [100 µM] (active); in the assay on NCI-H460 lung, -74.2% [100 µM] (active); in the assay on HOP-92 NSCLC, -56.6% [100 µM] (active). In addition, the growth was -59.3% [100 µM] (active) in the assay with NCI-H522 lung, -51.8% [100 µM] (active) with A549/ATCC NSCLC, -56.2% [100 µM] (active) in the assay with 786-0 renal and -62.4% [100 µM] (active) with COLO 205 colon.

Regarding `COc1cc(C)cc2oc3oc(=O)c(C(=O)c4cc5cc(Br)ccc5o4)cc3c(=O)c12`, the growth in the assay with NCI-H23 lung was 107%; in the assay on NCI-H226 lung, 96.7%; with NCI-H322M lung, 97.3%; in the assay with HOP-62 NSCLC it was 104%; in the assay with NCI-H460 lung it was 107%; with HOP-92 NSCLC it was 102%. The growth in the assay on NCI-H522 lung is 101%; in the assay with A549/ATCC NSCLC it was 102%; in the assay with 786-0 renal it was 110%; with COLO 205 colon, 125%.

With `COc1cc(OC)cc(C(=O)Nc2cc(-c3cccnc3)nc(NCCCN3CCOCC3)n2)c1`, the growth is 91.7% in the assay with NCI-H23 lung; 85.7% in the assay with NCI-H226 lung; 90.9% in the assay on NCI-H322M lung; 87.8% with HOP-62 NSCLC; 95.3% in the assay on NCI-H460 lung; 67.7% in the assay with HOP-92 NSCLC. Further, the growth in the assay with NCI-H522 lung was 92%; in the assay on A549/ATCC NSCLC, 92.6%; in the assay on 786-0 renal, 84%; in the assay with COLO 205 colon, 94.3%.

`O=C1CC(c2ccccc2)Cc2nc3ccc(Br)cc3cc21` (stereo not given): the growth in the assay on NCI-H23 lung is 39.6%; with NCI-H226 lung, 24.1%; in the assay with NCI-H322M lung, 35.9%; with HOP-62 NSCLC, 40.4%; in the assay with NCI-H460 lung it was 4.63% (active); in the assay with HOP-92 NSCLC, 40.1%. The growth is -3.56% (active) with NCI-H522 lung, 23.8% in the assay with A549/ATCC NSCLC, 41.2% in the assay on 786-0 renal and -36.3% (active) with COLO 205 colon.

With `O=C(CCN1CCCCC1)c1ccc2ccccc2c1`, the growth was 103% with NCI-H23 lung; 92.2% with NCI-H226 lung; 98.4% with NCI-H322M lung; 108% with HOP-62 NSCLC; 103% with NCI-H460 lung; 92.8% in the assay on HOP-92 NSCLC. Besides, the growth with NCI-H522 lung was 93.5%; with A549/ATCC NSCLC, 102%; with 786-0 renal, 111%; in the assay on COLO 205 colon, 112%.
